Experimental findings from PubChem BioAssay (EPA / NIEHS) are described below.

The target of assay [1] is Retinoic acid receptor RXR-alpha (Homo sapiens) (UniProt P19793). Put plainly: ATG_RXRa_TRANS: Attagene TRANS-FACTORIAL HepG2 Assay for human Retinoid X Receptor alpha (RXRa) (AID 2283012; active means hit-call score of the fitted dose curve at least 0.9, where 1 is the maximum). An outline of the steps: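 Chimeric NR-GAL4 trans-activation in HepG2, 24 h treatment; reporter transcripts quantified by fluorescence on capillary electrophoresis, analysed for upward change from DMSO.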
Retinoic acid receptor RXR-alpha (Homo sapiens), sequence (P19793 whole entry, looked up, the tested form may be a part): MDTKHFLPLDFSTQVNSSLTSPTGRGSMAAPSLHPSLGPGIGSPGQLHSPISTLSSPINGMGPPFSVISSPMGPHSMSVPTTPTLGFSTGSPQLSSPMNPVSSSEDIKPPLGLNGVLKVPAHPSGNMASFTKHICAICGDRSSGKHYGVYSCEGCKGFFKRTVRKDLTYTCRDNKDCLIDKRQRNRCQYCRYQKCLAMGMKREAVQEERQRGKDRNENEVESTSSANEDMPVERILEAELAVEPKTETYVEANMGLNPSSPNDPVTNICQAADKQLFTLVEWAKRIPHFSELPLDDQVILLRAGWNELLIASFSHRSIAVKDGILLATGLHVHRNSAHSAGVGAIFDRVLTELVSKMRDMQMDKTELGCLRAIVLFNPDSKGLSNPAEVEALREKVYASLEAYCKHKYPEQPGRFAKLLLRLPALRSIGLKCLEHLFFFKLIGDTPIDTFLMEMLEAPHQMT

Assay [2] has as its target human Retinoid X Receptor beta (RXRb), RXRB (gene 6257) (UniProt P28702). Put plainly: ATG_RXRb_TRANS: Attagene TRANS-FACTORIAL HepG2 Assay for human Retinoid X Receptor beta (RXRb) (AID 2283013; active means hit-call score of the fitted dose curve at least 0.9, where 1 is the maximum). An outline of the steps: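 After a 24 h incubation with test chemical, transfected HepG2 cells carrying NR-Gal4 fusions and GAL4-UAS reporter transcription units yield RNA whose reporter cDNA is FAM-labelled, HpaI-cut and sized by capillary electrophoresis; increases over DMSO are scored.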

Read-out in assay [3]: Interleukin-1 alpha (IL1a), IL1A (gene 3552)
The assay can be described thus: BSK_BE3C_IL1a: BioMAP Diversity Plus: BE3C Assay for Interleukin-1 alpha (IL1a) Biomarker Activity (AID 2283016). Conditions: primary human bronchial epithelial cells; actives raise or lower the signal. An outline of the steps: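 Measured in human lung primary bronchial epithelial cells: IL-1a by ELISA at 24 h after dosing, with bidirectional fitting against DMSO.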

Read-out in assay [4]: Monocyte Chemoattractant Protein-1 (MCP1), CCL2 (gene 6347)
The assay can be described thus: BSK_3C_MCP1: BioMAP Diversity Plus: 3C Assay for Monocyte Chemoattractant Protein-1 (MCP1) Biomarker Activity (AID 2283017). The note with it: primary human endothelial cells (HUVEC); actives raise or lower the signal. In short, it runs like this: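 Using human vascular primary endothelium, researchers measured MCP-1 by ELISA 24 h after treatment, with DMSO serving as negative control for bidirectional fitting.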

Read-out in assay [5]: Monocyte Chemoattractant Protein-1 (MCP1), CCL2 (gene 6347)
The assay can be described thus: BSK_4H_MCP1: BioMAP Diversity Plus: 4H Assay for Monocyte Chemoattractant Protein-1 (MCP1) Biomarker Activity (AID 2283018). The note with it: primary human endothelial cells (HUVEC); actives raise or lower the signal. An outline of the steps:
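Primary human umbilical vein endothelium is exposed to chemical for 24 h before MCP-1 is assayed by ELISA. Concentration-response fitted bidirectionally relative to DMSO.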

Read-out in assay [6]: Human Leukocyte Antigen - DR isotype (HLADR), HLA-DRA (gene 3122)
Put plainly: BSK_3C_HLADR: BioMAP Diversity Plus: 3C Assay for Human Leukocyte Antigen - DR isotype (HLADR) Biomarker Activity (AID 2283019).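 On outcome: ELISA of cell-surface HLA-DR on HUVEC 24 h after dosing.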 Conditions: primary human endothelial cells (HUVEC); actives raise or lower the signal. An outline of the steps: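 Compound added to primary HUVEC cultures, 24 h incubation, then HLA-DR determined by ELISA; endpoint derived by bidirectional fitting relative to DMSO negative control.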

Read-out in assay [7]: Interleukin-8 (IL8), CXCL8 (gene 3576)
The assay can be described thus: BSK_3C_IL8: BioMAP Diversity Plus: 3C Assay for Interleukin-8 (IL8) Biomarker Activity (AID 2283020). Conditions: primary human endothelial cells (HUVEC); actives raise or lower the signal. An outline of the steps:
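Using DMSO-treated wells as the baseline, bidirectional curve fitting was applied to ELISA-measured IL-8 from human umbilical vein endothelial cultures sampled 24 h after compound addition.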

Read-out in assay [8]: Monokine induced gamma interferon (MIG), CXCL9 (gene 4283)
The assay can be described thus: BSK_3C_MIG: BioMAP Diversity Plus: 3C Assay for Monokine induced gamma interferon (MIG) Biomarker Activity (AID 2283021).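 On AC50: MIG protein level measured by immunoassay in the treated endothelial cultures.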 Conditions: primary human endothelial cells (HUVEC); actives raise or lower the signal. In short, it runs like this: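 ELISA-measured MIG in dosed HUVEC 3C cultures at 24 h, analysed by bidirectional fitting with DMSO defining baseline activity.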

Assay [9] is described as follows: BSK_3C_SRB: Viability Assessment in the BioMAP Diversity Plus: 3C Assay (AID 2283023).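 Further: cells read 24 h after compound dosing; fitted both ways against DMSO so a hit may be signal rise or drop.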 Conditions: primary human endothelial cells (HUVEC). In short, it runs like this:
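Overt cytotoxicity is gauged in parallel confluent HUVEC cultures by SRB total-protein staining at the time of biomarker measurement, 24 h after dosing. Gain or loss of signal is fitted versus DMSO.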

Read-out in assay [10]: Matrix Metallopeptidase 1 (MMP1), MMP1 (gene 4312)
Put plainly: BSK_BE3C_MMP1: BioMAP Diversity Plus: BE3C Assay for Matrix Metallopeptidase 1 (MMP1) Biomarker Activity (AID 2283024). The note with it: primary human bronchial epithelial cells; actives raise or lower the signal. An outline of the steps: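 In this multiplexed primary-cell system, human bronchial epithelium received chemicals for 24 h before an ELISA for MMP1. Values reflect bidirectional fits normalised to the DMSO baseline.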

The nature of assay [11]: BSK_4H_SRB: Viability Assessment in the BioMAP Diversity Plus: 4H Assay (AID 2283027).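 Further: cells exposed to compound for 24 h before staining.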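 On AC50: curves fitted both ways versus DMSO so AC50 may be loss or gain.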 Conditions: primary human endothelial cells (HUVEC). In short, it runs like this: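 HUVEC, 24 h post-dose; 10% TCA fix, 0.1% SRB stain, A560 nm. Total protein = overt cytotoxicity, parallel to biomarker read. Bidirectional fit vs DMSO baseline.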
Read-out in assay [12]: Urokinase-type plasminogen activator receptor (uPAR), PLAUR (gene 5329)
The assay can be described thus: BSK_4H_uPAR: BioMAP Diversity Plus: 4H Assay for Urokinase-type plasminogen activator receptor (uPAR) Biomarker Activity (AID 2283030). The note with it: primary human endothelial cells (HUVEC); actives raise or lower the signal. In short, it runs like this: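 Endpoint derived via bidirectional curve fitting against DMSO baseline; readout was ELISA detection of uPAR on umbilical vein endothelial cells at 24 h post-treatment, with SRB-stained parallel cultures assessing cytotoxicity.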

Read-out in assay [13]: Vascular endothelial growth factor receptor 2 (Homo sapiens) (UniProt P35968)
Put plainly: BSK_4H_VEGFRII: BioMAP Diversity Plus: 4H Assay for Vascular endothelial growth factor receptor 2 (VEGFR2) Biomarker Activity (AID 2283031). The note with it: primary human endothelial cells (HUVEC); actives raise or lower the signal. An outline of the steps: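 In this multiplexed HUVEC system, biomarker ELISA was performed after 24 h chemical exposure. Parallel SRB staining (TCA fixation, 560 nm) tracked cytotoxicity; DMSO served as baseline.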

Read-out in assay [14]: Human Leukocyte Antigen - DR isotype (HLADR), HLA-DRA (gene 3122)
Put plainly: BSK_BE3C_HLADR: BioMAP Diversity Plus: BE3C Assay for Human Leukocyte Antigen - DR isotype (HLADR) Biomarker Activity (AID 2283032). The note with it: primary human bronchial epithelial cells; actives raise or lower the signal. In short, it runs like this: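 BioMAP BE3C format: human bronchial epithelium, 24 h compound treatment, ELISA detection of HLA-DR, with bidirectional analysis relative to DMSO.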

Read-out in assay [15]: Vascular cell adhesion molecule 1 (VCAM1), VCAM1 (gene 7412)
Put plainly: BSK_4H_VCAM1: BioMAP Diversity Plus: 4H Assay for Vascular cell adhesion molecule 1 (VCAM1) Biomarker Activity (AID 2283033).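 On outcome: cell-surface VCAM-1 protein measured by ELISA.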 Conditions: primary human endothelial cells (HUVEC); actives raise or lower the signal. In short, it runs like this:
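In this human endothelial (HUVEC) system, biomarker ELISA was run 24 h after compound addition, and total protein in parallel wells was assessed by SRB at 560 nm; DMSO served as negative control.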

Assay [16] concerns the target human Thyroid Receptor alpha (THRa1), THRA (gene 7067) (UniProt P10827). The assay can be described thus: ATG_THRa1_TRANS: Attagene TRANS-FACTORIAL HepG2 Assay for human Thyroid Receptor alpha (THRa1) (AID 2283014; active means hit-call score of the fitted dose curve at least 0.9, where 1 is the maximum). In short, it runs like this:
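Measured here is mRNA from a GAL4-UAS reporter in transfected HepG2 cells carrying a Gal4-fused receptor, 24 h post-dose. DMSO served as negative control and baseline.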

Read-out in assay [17]: E-selectin (Homo sapiens) (UniProt P16581)
Put plainly: BSK_3C_Eselectin: BioMAP Diversity Plus: 3C Assay for Eselectin Biomarker Activity (AID 2283015).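 On outcome: cell surface E-selectin protein quantified by ELISA 24 h after dosing.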 The note with it: primary human endothelial cells (HUVEC); actives raise or lower the signal. An outline of the steps:
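Endpoint derived by bidirectional fitting against DMSO vehicle; signal is ELISA-detected E-selectin from primary HUVEC at 24 h post-dosing, with parallel SRB staining (0.1% SRB, 560 nm) flagging cytotoxicity.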

Read-out in assay [18]: Pselectin, SELP (gene 6403)
The assay can be described thus: BSK_4H_Pselectin: BioMAP Diversity Plus: 4H Assay for Pselectin Biomarker Activity (AID 2283026). Conditions: primary human endothelial cells (HUVEC); actives raise or lower the signal. In short, it runs like this: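 Bidirectional fits against DMSO gave the endpoint. Cells: primary human umbilical vein endothelium, chemical-treated for 24 h before ELISA detection of P-selectin.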

Assay [19] can be described thus: BSK_BE3C_SRB: Viability Assessment in the BioMAP Diversity Plus: BE3C Assay (AID 2283028).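 On AC50: fitted both ways so AC50 may mark signal gain or loss versus DMSO.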 Conditions: primary human bronchial epithelial cells. In short, it runs like this: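 SRB total-protein staining (0.1%, after TCA fixation) of chemically dosed human bronchial epithelial primary cells at 24 h; DMSO serves as the negative control for bidirectional curve fitting.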

Assay [20] addresses human Vitamin D Receptor (VDR), VDR (gene 7421) (UniProt P11473). The assay can be described thus: ATG_VDR_TRANS: Attagene TRANS-FACTORIAL HepG2 Assay for human Vitamin D Receptor (VDR) (AID 2283022; active means hit-call score of the fitted dose curve at least 0.9, where 1 is the maximum). An outline of the steps:
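Multiplexed TRANS reporter in HepG2; 24 h treatment; reporter mRNA by RT-PCR plus capillary electrophoresis; upregulation scored relative to DMSO.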

Records with an inconclusive call do not appear. The source made the active and inactive calls. How the source made its calls, unless noted: active means hit-call score of the fitted dose curve at least 0.9, where 1 is the maximum; inactive means score below 0.9.

human Thyroid Receptor alpha (THRa1), THRA (gene 7067), sequence (P10827 whole entry, looked up, the tested form may be a part): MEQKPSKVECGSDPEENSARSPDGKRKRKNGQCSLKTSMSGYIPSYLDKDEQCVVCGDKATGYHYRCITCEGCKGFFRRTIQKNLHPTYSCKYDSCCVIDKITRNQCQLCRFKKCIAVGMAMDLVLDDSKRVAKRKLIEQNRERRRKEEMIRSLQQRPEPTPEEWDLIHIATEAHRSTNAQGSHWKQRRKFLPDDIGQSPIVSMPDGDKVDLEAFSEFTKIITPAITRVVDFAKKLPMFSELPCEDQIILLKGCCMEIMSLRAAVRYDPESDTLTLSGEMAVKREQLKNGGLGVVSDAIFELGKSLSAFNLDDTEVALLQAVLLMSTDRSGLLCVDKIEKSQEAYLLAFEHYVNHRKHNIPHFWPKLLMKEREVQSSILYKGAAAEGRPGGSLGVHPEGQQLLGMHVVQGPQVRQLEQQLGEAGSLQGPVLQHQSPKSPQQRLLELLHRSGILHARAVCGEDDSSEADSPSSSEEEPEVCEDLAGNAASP
E-selectin (Homo sapiens), sequence (P16581 whole entry, looked up): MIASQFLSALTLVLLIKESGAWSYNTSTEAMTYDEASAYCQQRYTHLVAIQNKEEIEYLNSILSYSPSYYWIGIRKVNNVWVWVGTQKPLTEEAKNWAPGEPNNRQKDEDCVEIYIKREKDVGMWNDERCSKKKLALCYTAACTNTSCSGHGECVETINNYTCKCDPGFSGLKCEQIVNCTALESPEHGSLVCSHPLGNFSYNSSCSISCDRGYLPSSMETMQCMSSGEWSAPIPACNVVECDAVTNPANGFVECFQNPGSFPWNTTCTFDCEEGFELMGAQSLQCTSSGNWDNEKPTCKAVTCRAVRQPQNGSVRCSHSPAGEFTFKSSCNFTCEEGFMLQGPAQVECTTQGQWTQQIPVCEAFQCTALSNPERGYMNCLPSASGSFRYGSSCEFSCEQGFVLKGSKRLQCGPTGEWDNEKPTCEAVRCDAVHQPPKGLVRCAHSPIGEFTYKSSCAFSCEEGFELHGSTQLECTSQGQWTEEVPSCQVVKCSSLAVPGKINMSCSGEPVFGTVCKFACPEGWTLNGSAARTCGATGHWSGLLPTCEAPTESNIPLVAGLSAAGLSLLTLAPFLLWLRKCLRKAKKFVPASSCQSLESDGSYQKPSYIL
human Vitamin D Receptor (VDR), VDR (gene 7421), sequence (P11473 whole entry, looked up): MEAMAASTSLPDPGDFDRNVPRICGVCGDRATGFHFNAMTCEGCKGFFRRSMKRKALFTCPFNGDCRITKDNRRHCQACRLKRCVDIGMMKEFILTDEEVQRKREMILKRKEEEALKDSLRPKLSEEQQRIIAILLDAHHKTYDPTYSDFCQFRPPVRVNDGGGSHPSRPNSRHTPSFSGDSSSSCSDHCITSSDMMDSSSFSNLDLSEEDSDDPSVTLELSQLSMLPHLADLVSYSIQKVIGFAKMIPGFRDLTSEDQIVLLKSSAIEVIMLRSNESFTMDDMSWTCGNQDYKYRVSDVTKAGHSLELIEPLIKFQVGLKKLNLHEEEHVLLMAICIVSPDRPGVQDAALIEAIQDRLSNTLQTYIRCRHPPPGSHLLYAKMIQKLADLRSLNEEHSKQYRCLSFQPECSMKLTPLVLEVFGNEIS
human Retinoid X Receptor beta (RXRb), RXRB (gene 6257), sequence (P28702 whole entry, looked up, the tested form may be a part): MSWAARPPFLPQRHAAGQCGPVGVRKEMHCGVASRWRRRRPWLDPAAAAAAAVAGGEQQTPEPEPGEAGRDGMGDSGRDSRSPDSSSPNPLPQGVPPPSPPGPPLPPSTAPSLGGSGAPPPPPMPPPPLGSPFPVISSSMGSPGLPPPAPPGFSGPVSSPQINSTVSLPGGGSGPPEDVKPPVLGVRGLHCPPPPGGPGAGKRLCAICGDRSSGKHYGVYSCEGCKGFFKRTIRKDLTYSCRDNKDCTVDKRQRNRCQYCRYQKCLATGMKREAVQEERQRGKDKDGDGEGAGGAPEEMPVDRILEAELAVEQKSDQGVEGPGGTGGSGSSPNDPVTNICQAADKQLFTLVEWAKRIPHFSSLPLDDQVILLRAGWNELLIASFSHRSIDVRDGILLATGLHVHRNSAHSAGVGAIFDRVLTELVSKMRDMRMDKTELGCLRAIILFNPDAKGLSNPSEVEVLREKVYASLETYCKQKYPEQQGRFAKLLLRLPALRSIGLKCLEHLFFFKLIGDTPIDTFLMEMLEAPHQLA

The AC50 is the concentration at which the activity in the assay is half-maximal. As to `COCc1c(C(C)C)nc(C(C)C)c(/C=C/[C@@H](O)C[C@@H](O)CC(=O)O)c1-c1ccc(F)cc1`, the outcome in [1], in [2], in [3], in assay [8], in [10] and in assay [13] was inactive. The result in assay [14] and in [15] was inactive. For the same compound, the AC50 in assay [4] was 4.73 µM (active); in assay [5] it was 0.00777 µM (active); in assay [6], 0.106 µM (active); in assay [7], 0.0685 µM (active); in assay [9] it was 0.0434 µM (active); in assay [11] it was 0.0192 µM (active). For the same compound, the AC50 in assay [12] was 0.456 µM (active).
As for `O=C(Cl)c1cc(C(=O)Cl)cc(C(=O)Cl)c1`, the compound was classed as inactive in [1], in assay [16] and in [13]. Moreover, the AC50 in [17] was 15.1 µM (active); in assay [3], 29.5 µM (active); in [4], 11.6 µM (active); in [5], 12.8 µM (active); in [6] it was 10.5 µM (active); in assay [7], 9.93 µM (active). For the same compound, the AC50 in assay [8] was 29.3 µM (active); in [9] it was 20 µM (active); in [10], 20 µM (active); in assay [18], 11.6 µM (active); in [11], 26.8 µM (active); in assay [19], 29.1 µM (active). The AC50 was 20 µM (active) in assay [12], 28.8 µM (active) in [14] and 14.8 µM (active) in assay [15].
For the compound `CCOc1nc(F)cc2nc(S(=O)(=O)Nc3c(Cl)cccc3C(=O)OC)nn12`, the result in [1], in [16], in assay [17], in assay [3], in assay [4] and in assay [5] was inactive. Moreover, the outcome in [6], in assay [7], in [8], in [20], in assay [9] and in [10] was inactive. Further, the result in assay [18], in assay [11], in [19], in assay [12], in [13] and in assay [14] was inactive. In addition, in assay [15], the result was inactive.
In the case of `O=C1CC2CC1C1CCCC21` (configuration not stated), the outcome in assay [1] and in [16] was inactive.
Turning to `CCOCC(=O)O`, the call in assay [1] and in [16] was inactive.
As to `CC1=NN(c2cc(S(=O)(=O)O)ccc2Cl)C(=O)C1N=Nc1ccccc1` (configuration not stated), the call in assay [1] and in assay [16] was inactive.
As to `CCCCCCCCCCCSCC(=O)O`, the result in [1] and in assay [16] was inactive.
Consider `NC(=O)NNC(N)=O`, for which the call in assay [1] and in assay [16] was inactive.
